According to PubChem BioAssay AID2391 (Southern Research Specialized Biocontainment Screening …, 2010):
Several values for one entry are separate records, joined by “and”; a condition that tells them apart may be missing. Equal values may be shown once. Among all 310,000 compounds or so, about 410 (0.13%) were called active. Not shown: some 2% with an inconclusive outcome. No rule for the calls is given here. Only a sample is shown. Entries with a potency or affinity are not part of this list.

assay: RSV antiviral activity via CPE protection, HEp-2 cells, primary 10 µM value included (AID 2391); conditions: RSV-induced CPE inhibition, at 10 µM, active compounds read high

CPE inhibition, inactive:
COc1ccccc1CNC(=O)c1ccc(CS(=O)Cc2cccc(Cl)c2)o1 (stereo not drawn) 4.42%
Cc1nn(-c2ccc([N+](=O)[O-])cc2)c2c1C(c1ccc(OC(F)F)cc1)N1C(=N2)C(=O)Nc2ccccc21 (stereo not drawn) 6.37%
Cc1ccc(C2c3c(C)nn(-c4ccc([N+](=O)[O-])cc4)c3N=C3C(=O)Nc4ccccc4N32)cc1 (stereo not drawn) 3.63%
O=C(c1ccc(F)cc1)C1CCN(C(=S)Nc2ccccc2Cl)CC1 2.44%
Cc1nn(Cc2ccc(Cl)cc2)c(C)c1NC(=O)c1cc(C(C)C)on1 7.7%
Cc1cc(C(=O)Nc2c(C)nn(Cc3c(Cl)cccc3Cl)c2C)no1 -0.07%
Cc1cc(C)n2nc(C(=O)N/N=C/c3c4ccccc4cc4ccccc34)nc2n1 3.03%
CCCCN(CC)Cc1c(C)[nH]c2c(ccc3ccccc32)c1=O 0.96%
COc1ccc(S(=O)(=O)NCc2ccco2)cc1NC(=O)c1ccccc1 3.54%
Cc1nn2c(-c3ccccc3)nnc2c2ccccc12 -0.87%
Cc1ccccc1-c1nnc2c3ccccc3c(C)nn12 -1.91%
COc1ccc(-c2nnc3c4ccccc4c(C)nn23)cc1 4.75%
COc1ccc(S(N)(=O)=O)cc1-c1nnc2c3ccccc3c(C)nn12 6.57%
COc1ccc(S(=O)(=O)NCc2ccco2)cc1N(C)S(=O)(=O)c1ccccc1 2.02%
Cc1ccc(N2C(=O)c3ccc(N)cc3C2=O)cc1 1%
COc1cc(SC)ccc1C(=O)Nc1ccc2c(c1)OCCO2 49.8%
CC(=O)Nc1ccc(OCC(O)Cn2nc(C)nc2C)cc1 (stereo not drawn) -1.49%
COc1ccc(CN(C(=O)c2oc3cc(C)c(C)cc3c2C)C2CCS(=O)(=O)C2)cc1OC (stereo not drawn) 5.1%
Cc1ccc(Cl)cc1NS(=O)(=O)c1ccc2oc(=O)ccc2c1 15.7%
O=C(COC(=O)c1ccc(OC(F)F)cc1)NC(=O)NC1CCCC1 2.84%
CC(=O)Nc1ccc(NC(=O)CCn2nnc3ccccc32)cc1 -1.57%
C=CCNC(=O)COC(=O)c1cc(S(=O)(=O)N2CCCCC2)ccc1Cl 0.67%
O=C(O)c1cc(-c2ccc(-c3ccc(F)cc3)o2)nc2ccccc12 7.68%
COc1ccc(-c2cc(C(=O)O)c3ccccc3n2)c(OC)c1 0.21%
O=C(O)c1cc(-c2cccs2)nc2ccc(F)cc12 -0.75%
COc1ccc(-c2cc(C(=O)N3CCCC3)c3ccccc3n2)cc1 3%
O=S(=O)(c1ccc(C2CCCCC2)cc1)N1CCOCC1 15.3%
O=C(CO/N=C/c1ccccc1)Nc1c(F)c(F)c(F)c(F)c1F 2.75%
COc1ccc(NC(=O)CN(C)C(=O)CCCc2nc3ccccc3s2)cc1 2.07%
Cc1cc(Cl)ccc1OCCCC(=O)N1CCN(C(=O)c2ccco2)CC1 17.5%
Cc1cc(SCC(=O)c2ccccc2)n2ncc(-c3ccccc3)c2n1 4.59%
Cc1ccc2nc(C)cc(SCC(=O)N/N=C/c3ccco3)c2c1 1.6%
CCCCCc1nc2c(c(=O)c3ccccc3n2C)c(=O)n1Cc1ccc(OC)cc1 56.9%
COCCn1c(-c2cccc(Br)c2)nc2c(c(=O)c3ccccc3n2C)c1=O 45.9%
COc1ccc(Cn2c(-c3ccco3)nc3c(c(=O)c4ccccc4n3C)c2=O)cc1 12.4%
CCc1nc2sc3ccccc3c(=O)c2c(=O)n1Cc1ccco1 10.5%
COc1ccc(Cn2c(-c3ccc(C)cc3)nc3c(c(=O)c4ccccc4n3C)c2=O)cc1 3.47%
COc1ccc(Cn2c(-c3ccccc3C)nc3c(c(=O)c4ccccc4n3C)c2=O)cc1 52.8%
COCCn1c(-c2ccc(Cl)cc2)nc2c(c(=O)c3ccccc3n2C)c1=O 8.68%
Cn1c2ccccc2c(=O)c2c(=O)n(Cc3ccco3)c(-c3ccc(C(C)(C)C)cc3)nc21 6.32%
COc1ccc(N2CCN(CCNS(=O)(=O)c3ccc(C)cc3)CC2)cc1 -1.19%
CCCCOc1ccc(Cl)cc1CSc1n[nH]c(C)n1 -1.27%
CC(NC(=O)c1c(F)cccc1Cl)c1ccc(-n2ccnc2)cc1 (stereo not drawn) 2.43%
COc1cnn(-c2ccccc2)c(=O)c1SCc1ccc(Cl)c(Cl)c1 5.77%
Fc1ccccc1NC(=S)N1CCN(C/C=C/c2ccccc2)CC1 0.73%
Cc1ccc(C)c(S(=O)(=O)N/N=C/c2ccc(N(C)C)cc2)c1 -0.72%
c1ccc2c(c1)nc1n2CN(Cc2ccc3c(c2)OCO3)CN1 1.87%
Cc1csc(=O)n1CCC(=O)OCC(=O)NNC(=O)c1ccccc1 -2.48%
COc1ccc(CCn2c(-c3ccccc3)nc3c(c(=O)c4ccccc4n3C)c2=O)cc1 2.88%
COc1ccc(CCn2c(C(C)C)nc3c(c(=O)c4ccccc4n3C)c2=O)cc1 4.88%
Cc1ccc(NC(=O)c2cn(-c3cccc(C)n3)cn2)cc1 3.46%
CC(C)C[C@H](NC(=O)c1nc[nH]c1C(=O)N[C@@H](CC(C)C)C(=O)OC(C)(C)C)C(=O)OC(C)(C)C -5.5%
CC(C)C[C@H](NC(=O)c1nc[nH]c1C(=O)NC1CCN(C(=O)OC(C)(C)C)CC1)C(=O)OC(C)(C)C 0.16%
COc1ccc(Cn2cnc3c4cc(F)ccc4n(C)c3c2=O)cc1 1.16%
CC(C)(C)c1cc(NC(=O)c2ccco2)no1 2.28%
Cc1occc1C(=O)Nc1cc(C(C)(C)C)on1 -1.18%
COc1ccc(N(C(=O)CNC(=O)c2ccco2)C(C(=O)NC2CCCC2)c2cccnc2)cc1 (stereo not drawn) -0.22%
NC(=O)c1ccsc1NC(=O)COC(=O)C1CC2CCCC(C1)C2=O (stereo not drawn) 1.41%
COc1ccc(Cl)cc1C(=O)N(Cc1nc(-c2cccc(C)c2)no1)C(C)C 10.2%
COc1ccccc1C(=O)N(Cc1nc(-c2ccc(Cl)cc2)no1)C(C)C 2.22%
CC(C)NS(=O)(=O)c1ccc(CCC(=O)N2CCCC2)cc1 1.63%
CCC1CCCCN1C(=O)c1ccc2nc(Cc3ccc(OC)cc3)oc2c1 (stereo not drawn) 20.7%
Cc1cccc(NC(=O)CNC(=O)CN2C(=O)NC3(CCCCC3C)C2=O)c1C (stereo not drawn) -0.96%
CC1CCCCC12NC(=O)N(CC(=O)Nc1ccccc1-c1ccccc1)C2=O (stereo not drawn) -0.96%
COc1ccc(C(=O)NCc2cc(C)nc3ccccc23)cc1OC 19%
CCOCCCNC(=O)C1CCN(Cc2cccc(OCc3ccccc3)c2)CC1 -0.9%
CCOC(=O)Cn1nnnc1C(CC)N(Cc1cc2ccc(C)cc2[nH]c1=O)C1CCCC1 (stereo not drawn) 0%
CCOC(=O)Cn1nnnc1C(C(C)C)N(Cc1cc2c(C)cc(C)cc2[nH]c1=O)C1CCCC1 (stereo not drawn) 9.34%
CN(Cc1ccccc1)C(=O)CN1C(=O)c2ccc([N+](=O)[O-])cc2C1=O 1.1%
CC(=O)Nc1ccc(NC(=O)COc2ccc(Cl)cc2Cl)cc1 5.13%
N#CCCN(CCC#N)C(=O)COc1ccc(Cl)cc1Cl 2.86%
CCOc1ccccc1NC(=O)Nc1ccc2c(c1)CCC2 7.85%
COc1ccc(NC(=O)Nc2ccc3c(c2)CCC3)c(OC)c1 3.19%
COc1cc(C(=O)NCCC(=O)NC2CCCc3ccccc32)cc(OC)c1OC (stereo not drawn) 0.19%
O=C(CCl)NC1CCCc2ccccc21 (stereo not drawn) -0.24%
O=C(NC1CCCc2ccccc21)c1ccc(Br)cc1 (stereo not drawn) 6.09%
O=C(Cc1ccc(Br)cc1)NC1CCCc2ccccc21 (stereo not drawn) 2.96%
O=c1c2ccccc2ncn1Cc1ccc(Cl)c(Cl)c1 3.3%
Cc1cc(C)[n+]2n1C(=O)C(c1ccccc1)=C2[O-] 3.89% and 3.76%
Nc1ccccc1SCC1CSc2nc3ccccc3c(=O)n21 (stereo not drawn) 2.42%
COc1cccc(SCC2CSc3nc4ccccc4c(=O)n32)c1 (stereo not drawn) 7.09%
O=C(Nc1ccccc1SCC1CSc2nc3ccccc3c(=O)n21)c1ccccc1 (stereo not drawn) 2.48%
O=c1c2ccccc2nc2n1C(CSc1ccccc1)CS2 (stereo not drawn) 1.34%
O=c1c2ccccc2nc2n1C(CSc1ccc(F)cc1)CS2 (stereo not drawn) 2.75%
O=c1c2ccccc2nc2n1C(CSCc1ccc(Cl)cc1Cl)CS2 (stereo not drawn) 5.16%
O=C(OC(C(=O)NC1CCCC1)c1ccccc1F)c1ccco1 (stereo not drawn) 0.45%
Nc1cc(=O)[nH]c(SCC(=O)N2N=C(c3ccc(Cl)cc3)CC2c2ccco2)n1 (stereo not drawn) 7.31%
CCn1c(=O)n(CC(=O)Nc2ccc(F)cc2)c(=O)c2ccccc21 2.36%
CC(=O)OC[C@H]1O[C@@H](Sc2cccc3cccnc23)[C@H](OC(C)=O)[C@@H](OC(C)=O)[C@@H]1OC(C)=O 1.39%
O=C(NC1CC2CCCC(C1)N2C(=O)Nc1ccccc1)C1CC1 (stereo not drawn) 1.59%
O=C(COC(=O)/C=C/c1ccc(C(F)(F)F)cc1)NCC1CCCO1 (stereo not drawn) -1.68%
CCOC(=O)c1sc2nc3c(SCC(=O)O)cc(C(=O)c4ccccc4O)cn3c(=O)c2c1C 11.9%
Cc1sc2nc3c(C(=O)N4CCCC4)cc(C(=O)c4ccccc4O)cn3c(=O)c2c1C 1.18%
